High-throughput results as filed in PubChem BioAssay.
LASV entry inh: qHTS for Inhibitors of binding or entry into cells for Lassa Virus. Lassa virus pseudotype entry inhibition, cell reporter. Potency, µM (highest dose often 37.9 µM), without a hit: at the top dose activity change, negative = inhibition, hits mostly inhibitors. hit rate 1.2% among 300,000. AID 540256, 2011; calls by dose curve; tested in HEK293 cells; also: potency is read from the fitted curve at half-maximal effect; nearly all actives have a fitted effect of over 50% in size
Vaccinia Venus: qHTS for Stage-Specific Inhibitors of Vaccinia Orthopoxvirus: Venus Reporter Primary qHTS | Vaccinia virus Venus reporter expression, fluorescence | Potency, µM (top dose mostly 36.5 µM), for inactives: top-dose activity change, negative = inhibition, hits mostly inhibitors | hit rate 0.46% among 330,000; calls by dose curve; tested in A549 cells; also: potency is read from the fitted curve at half-maximal effect; nearly all actives have a fitted effect of over 30% in size
MARV entry inh: qHTS for inhibitors of binding or entry into cells for Marburg Virus. Marburg virus pseudotyped entry inhibition, cell reporter. Potency, µM (series often up to 37.8 µM), inactives show at the highest dose activity change, negative = inhibition, actives largely listed as inhibitors. hit rate 1.8% among 300,000. AID 540276, 2011; calls by dose curve; tested in HEK293 cells; also: potency is read from the fitted curve at half-maximal effect
FMDV inh: High Throughput Screening for Foot and Mouth Disease Virus Antivirals. hit rate 1.2% among 410,000. Potency, µM (series often up to 57.9 µM), without a hit: at the highest dose activity change, negative = inhibition, actives largely listed as inhibitors. FMDV antiviral cell-based qHTS; calls by dose curve; tested in HEK293T cells; also: read-out not given here; potency is read from the fitted curve at half-maximal effect; nearly all actives have a fitted effect of over 45% in size
Vaccinia mCherry: qHTS for Stage-Specific Inhibitors of Vaccinia Orthopoxvirus: mCherry Reporter Primary qHTS; Vaccinia virus mCherry reporter infection, fluorescence; Potency, µM (titrated, usually from 36.5 µM), inactives show at the top dose activity change, negative = inhibition, most hits filed as inhibitors; hit rate 0.63% among 310,000; calls by dose curve; tested in A549 cells; also: potency is read from the fitted curve at half-maximal effect; nearly all actives have a fitted effect of over 35% in size
HCMV antiviral: qHTS Assay for inhibitors of the human cytomegalovirus (HCMV) | HFF cells, HCMV-luciferase reporter, 72 h; stronger effect = lower value | activity change, negative = inhibition, % at 57.5 µM | hit rate 4.5% among 410,000 | AID 1259415, 2018; in the data active = activity change below about -60%; inconclusive = no clear call, values can overlap the other calls; inactive = above about -39%
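Screen run at 2 compound doses on HFFs infected with reporter HCMV, MOI 1 PFU/cell. Luciferase activity from cell lysates at 72 h post infection gave inhibition relative to buffer-only and Salinomycin wells.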
Numbers without * were called inactive; [ ] = another dose, or the depositor's remark. The list is not random: actives were taken first. Their share in the collection is about 6.5%. % is scaled to controls: 0 for no effect and ±100 for the full control effect.

Screening COc1cccc(-c2cc3c(Nc4cc(OC)c(OC)c(OC)c4)nccc3[nH]2)c1 returned HCMV antiviral -33.9.
O=C(O)c1cccc(NCc2ccncc2)c1 was read as MARV entry inh 0.9% and HCMV antiviral -61.4*.
Screening O=C(Nc1ccc(N2CCN(C(=O)c3ccccc3)CC2)cc1)c1ccc(Br)o1 returned LASV entry inh -27.5%, Vaccinia Venus -29.3%, MARV entry inh inconclusive, FMDV inh 0.0% and HCMV antiviral -25.1.
For Cc1ccc(S(=O)(=O)N2C[C@H]3n4c(=O)ccc(=O)n4C[C@H](OC(=O)NCc4ccco4)[C@@]3(O)C2)cc1 the results were Vaccinia Venus -23.8%, FMDV inh inconclusive, Vaccinia mCherry -29.3% and HCMV antiviral -14.1.
Screening CC12CCC(C(=O)Nc3ccc(Cl)cc3)([C@H](Br)C1=O)C2(C)C (some centres not stated) returned LASV entry inh 3.6%, Vaccinia Venus -4.2%, MARV entry inh -11.8%[46.1 µM], FMDV inh -26.7%, Vaccinia mCherry inactive and HCMV antiviral -60.5*.
`Cc1nn(CCc2n[nH]c(=S)n2-c2cccc(Cl)c2)c(C)c1[N+](=O)[O-]` gave LASV entry inh -8.5%, MARV entry inh 12.3%, FMDV inh -15.2% and HCMV antiviral 30.7.
For COc1ccc(/C=C/c2nccc3c2[nH]c2ccccc23)cc1 the results were Vaccinia Venus -9.0% and Vaccinia mCherry 17.4%.
`O=C(NCc1ccccc1CN1CCCC1)c1ccc(S(=O)(=O)Nc2ccccc2F)cc1` gave Vaccinia Venus -25.1%, FMDV inh -7.4%, Vaccinia mCherry inconclusive and HCMV antiviral -75.4*.
Screening O=C(Nc1cccc(S(=O)(=O)c2cccc(NC(=O)C3CC3)c2)c1)C1CC1 returned LASV entry inh 20.6µM*, Vaccinia Venus inconclusive, MARV entry inh inconclusive, Vaccinia mCherry -14.2% and HCMV antiviral inconclusive.
Screening O=C(Nc1ccc2ccccc2c1)c1nc(S(=O)(=O)Cc2ccccc2F)ncc1Cl returned Vaccinia Venus -18.7% and Vaccinia mCherry -20.1%.
Screening CCOC(=O)c1c(C)[nH]c(CCC(=O)Nc2ccccc2OCC)c1C returned LASV entry inh -2.1%[46.1 µM], Vaccinia Venus -2.3%, FMDV inh -21.3%, Vaccinia mCherry -0.2% and HCMV antiviral inconclusive.
For COc1cccc(OCCn2cc(/C=N/NC(=O)c3ccncc3)c3ccccc32)c1 the results were LASV entry inh 5.9%, Vaccinia Venus -18.9%, MARV entry inh inconclusive, FMDV inh inconclusive, Vaccinia mCherry -23.7% and HCMV antiviral 28.7.
For O=C1C=C(Nc2cccnc2)c2ccccc2C1=O the results were LASV entry inh inconclusive, Vaccinia Venus 10µM*, MARV entry inh inconclusive, FMDV inh inconclusive, Vaccinia mCherry inconclusive and HCMV antiviral 22.9.
CSc1c(CC(=O)Nc2ccccc2)n(C)c2ccccc12 was read as FMDV inh -3.0% and HCMV antiviral -37.1.
Cc1ccc(C(=O)Nc2ccccc2-c2ccccc2)o1 was read as LASV entry inh 12.5%, Vaccinia Venus -23.0%, MARV entry inh -4.9%, FMDV inh 0.0% and HCMV antiviral -67.1*.
CC(OC(=O)/C=C/c1ccco1)C(=O)Nc1cccc([N+](=O)[O-])c1 (configuration not stated) was read as LASV entry inh -16.3%, Vaccinia Venus -29.2%, MARV entry inh inconclusive, FMDV inh inconclusive, Vaccinia mCherry -23.4% and HCMV antiviral 4.5.
`CCOC(=O)C1(c2ccccc2)CCN(CCC(=O)Nc2cccc(Br)c2)CC1` gave LASV entry inh 12.6µM*, Vaccinia Venus inconclusive, MARV entry inh 2.82µM*, FMDV inh -33.3%, Vaccinia mCherry inconclusive and HCMV antiviral inconclusive.
`COC(=O)c1ccccc1NC(=O)CCS(=O)(=O)c1nc(-c2ccc3c(c2)OCO3)cc(C(F)(F)F)n1` gave LASV entry inh 14.9%[46.1 µM], Vaccinia Venus -15.7%, MARV entry inh 15.9%[46.1 µM], FMDV inh inconclusive, Vaccinia mCherry -8.9% and HCMV antiviral -69.7*.
Cc1ccccc1COn1nnc2ccc(S(=O)(=O)N3CCOCC3)cc21 was read as LASV entry inh -18.6%[46.1 µM], Vaccinia Venus 7.94µM*, MARV entry inh -3.6%, FMDV inh inconclusive, Vaccinia mCherry 4.47µM* and HCMV antiviral -18.8.
COc1ccc(-c2cc(C(=O)Nc3c(C)nn(Cc4ccc(Cl)cc4)c3C)no2)cc1 was read as LASV entry inh -6.4%, MARV entry inh 23.1µM*, FMDV inh inconclusive and HCMV antiviral inconclusive.
`COCCCNC(=O)C1CCN(c2cc(C)nc3c(-c4ccc(OC)c(OC)c4)c(C)nn23)CC1` gave LASV entry inh 1.0%[46.1 µM], Vaccinia Venus 1.3%, MARV entry inh 11.0%[46.1 µM], FMDV inh 0.0%, Vaccinia mCherry 0.6% and HCMV antiviral 3.9.
For COc1ccccc1CNC(=O)CCCn1c(=O)c2ccccc2n(Cc2ccc(C)cc2)c1=O the results were LASV entry inh 21.3%[46.1 µM], Vaccinia Venus -12.7%, MARV entry inh -3.1%[46.1 µM], FMDV inh -10.0%, Vaccinia mCherry -16.2% and HCMV antiviral 6.5.
`CCOCCc1nn2c(=O)cc(COC(=O)c3ccc4c(c3)OCO4)nc2s1` gave LASV entry inh -5.7%[46.1 µM], Vaccinia Venus 4.1%, FMDV inh 8.5%, Vaccinia mCherry -3.0% and HCMV antiviral 21.1.
For CCCCCc1ccc(OCCCC[n+]2ccc(C)cc2)c(CCCCC)c1 the results were LASV entry inh 4.47µM*, Vaccinia Venus inconclusive, MARV entry inh inconclusive, FMDV inh inconclusive, Vaccinia mCherry inconclusive and HCMV antiviral -100.2*.
For Cc1ccc(NC(=O)N2CCCN(Cc3ccc(F)cc3)C2)cc1C the results were LASV entry inh -17.0%, Vaccinia Venus -23.1%, MARV entry inh 6.31µM*, FMDV inh -22.4% and HCMV antiviral 16.7.
Screening O=c1[nH]c(C2CCN(S(=O)(=O)c3ccc4c(c3)OCCO4)CC2)nc2c1nnn2Cc1c(F)cccc1Cl returned LASV entry inh 6.5%[46.1 µM], Vaccinia Venus -21.0%, MARV entry inh 16.0%[46.1 µM], FMDV inh 0.0%, Vaccinia mCherry inconclusive and HCMV antiviral -74.9*.
For Cc1cccc(NC(=O)c2nc[nH]c2C(=O)Nc2ccccc2[N+](=O)[O-])c1 the results were LASV entry inh -24.7%, Vaccinia Venus -18.3%, MARV entry inh 22.7%, FMDV inh 4.0%, Vaccinia mCherry inconclusive and HCMV antiviral -36.7.
